Screens from PubChem BioAssay.
This is a sample that favours compounds with a hit; in the whole collection about 3.9% have one here.
HSF1 inhib – HSF1 inhibition; NIH3T3-HGL HSE-luciferase, MG132-induced, luminescence 8 h; active compounds read low; activity change, negative = inhibition, % at 7.5 µM (by protocol); 0.77% of 300,000 active;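 active = more than half of replicate wells show activity change below -50%, luminescence cut by over half; inconclusive = some wells, but at most half, below -50%; inactive = no replicate well below -50%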;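 note: luciferase reports HSF-1 transcriptional activity via heat shock element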
esBAF inh – inhibitors of esBAF chromatin remodeling in mouse ES cells | Bmi1-luciferase knock-in reporter, 24 h; 100% = twice the neutral-well signal | reporter increase, % at 12.5 µM | 2% of 350,000 active | AID 602393; in the data active = activation above about 40%; inconclusive = no clear call, values can overlap the other calls;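 note: a rise in the Bmi1 reporter signal indicates esBAF inhibition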
MITF act – increases MITF-driven TRPM1 promoter luciferase signal; 0.75% of 300,000 active; activation, % at 12.5 µM; SK-MEL-5 TRPM1-promoter luciferase, 24 h; % of positive control, neutral wells = 0; AID 588334;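 active = mean activation of at least 80% with every replicate also reaching 80%; inconclusive = mean reaches 80% but some replicate falls short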
Wnt act – activates Wnt/beta-catenin signaling in a reporter cell assay; activator, plate reader; activation, % at 9.35 µM; 1.2% of 300,000 active; AID 743398; in the data active = activation above about 30%, passing the limit was not always enough; inconclusive = no clear call, values can overlap the other calls
HSF1 activator – increases HSF-1 driven luciferase reporter signal; NIH3T3-HGL HSF-1 luciferase reporter, MG132, 8 h; 100% = twice DMSO control signal; activation, % at 9 µM; 1.7% of 300,000 active; AID 504408;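 active = mean replicate activation of at least 50% with a set share of replicates each reaching 50%; inconclusive = only one of those two conditions met; inactive = mean below 50% and too few replicates reaching it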
Of the large screens only hits and unclear results are named; the others gave an inactive call.

O=C(/C=C/c1ccccc1)NCCc1ccccc1	esBAF inh 89.4 (no result: MITF act)
CO[C@@H]1CN(C)C(=O)c2ccc(NC(=O)Nc3cccc(F)c3)cc2OC[C@H](C)N(C(C)=O)C[C@H]1C	none (no result: HSF1 inhib, MITF act, Wnt act, HSF1 activator)
CC(C)OC(=O)c1ccc(NC(=O)c2ccco2)cc1	esBAF inh 61, MITF act 110
CN1C(=O)c2cc(NC(=O)C3CCCCC3)ccc2OC[C@H]2O[C@@H](CC(=O)NCCc3ccncc3)CC[C@H]21	none (no result: HSF1 inhib, MITF act, Wnt act, HSF1 activator)
Cc1ccc(-c2cnn(-c3cccc(C(F)(F)F)c3)c2N)cc1	esBAF inh 87, HSF1 activator 53 (no result: MITF act, Wnt act)
Cc1ccc(S(=O)(=O)Nc2ccc3c(c2)C(=O)N([C@H](C)CO)C[C@H](C)[C@@H](CN(C)C(=O)Nc2ccc4c(c2)OCO4)OCCCC[C@H](C)O3)cc1	none (no result: HSF1 inhib, MITF act, Wnt act, HSF1 activator)
Cc1ccc(/C=C2\SC(=S)N(Cc3ccccc3)C2=O)o1	none (no result: HSF1 inhib, Wnt act, HSF1 activator)
CCC(=O)N1C[C@H](O)COC[C@H]2O[C@@H](CC(=O)NCc3ccc(Oc4ccccc4)cc3)CC[C@@H]21	none (no result: HSF1 inhib, MITF act, Wnt act, HSF1 activator)
O=C(CSC(=S)N1CCOCC1)Nc1nc(-c2ccccc2)c(-c2ccccc2)o1	HSF1 inhib -61 (no result: esBAF inh, MITF act)
COc1ccc(/C(C)=N/Nc2nncc3ccccc23)cc1	MITF act 109, Wnt act 37
COc1ccc(S(=O)(=O)N(C)C[C@H]2OCCCC[C@H](C)Oc3ccc(NS(=O)(=O)c4ccc(C)cc4)cc3C(=O)N([C@@H](C)CO)C[C@H]2C)cc1	none (no result: HSF1 inhib, MITF act, Wnt act, HSF1 activator)
COc1ccc(-c2coc3cc(O[C@@H]4O[C@H](CO)[C@@H](O)[C@H](O)[C@H]4O)ccc3c2=O)cc1	esBAF inh 63.7, Wnt act inconclusive (no result: HSF1 inhib, HSF1 activator)
COc1cccc(/C=N/Nc2nc3ccccc3[nH]2)c1O	esBAF inh 62
O=C(O)c1cncc(C#Cc2ccccc2)c1	none
COc1cc(C(=O)Nc2ccc3c(c2)OCCO3)ccc1OC(F)F	esBAF inh 70, MITF act 98
CN(C)c1ccc(C(=O)c2ccc(O)cc2O)cc1	esBAF inh 55
CN1CCN(c2nc(-c3ccco3)cc(C(F)(F)F)n2)CC1	none
O=C(c1ccc(O)cc1)c1ccc(O)cc1O	none
Cc1cc(=O)oc2cc(OCCc3ccccc3)ccc12	esBAF inh 67
O=C(COc1ccccc1)Nc1nnc(S(=O)(=O)N2CCCCC2)s1	none
COc1ccc(-c2nc(C#N)c(NCCc3ccccc3)o2)cc1OC	HSF1 activator 79.6 (no result: Wnt act)
COc1ccccc1CN1[C@@H]2Cn3c(ccc(C4=CCCCC4)c3=O)[C@H]1[C@@H](C(=O)N(C)C)[C@@H]2CO	none (no result: HSF1 inhib, MITF act, Wnt act, HSF1 activator)
CS(=O)(=O)c1nc(-c2ccccc2)cc(-c2ccccc2)c1C#N	HSF1 activator 167 (no result: Wnt act)
CCCC[C@@H]1CNC(=O)C(=O)N1CCc1cccc2ccccc12	HSF1 inhib -68.7 (no result: esBAF inh, MITF act, Wnt act)
O=C(N/N=C/c1ccccn1)c1ccc([N+](=O)[O-])cc1	HSF1 inhib -81 (no result: esBAF inh)
COC(=O)c1ccc(COC(=O)CNC(=O)c2ccc(OC)cc2)cc1	esBAF inh 68 (no result: HSF1 inhib, HSF1 activator)
C/C=C/c1cnc2c(c1)C(=O)N([C@H](C)CO)C[C@H](C)[C@H](CN(C)C(=O)Nc1cccc(OC)c1)O2	none (no result: HSF1 inhib, MITF act, Wnt act, HSF1 activator)
Cc1[nH]c(=O)c(C(=O)/C=C/c2ccccc2F)c2c1CCCC2	esBAF inh 43
CCC(=O)N1CCc2cc(S(=O)(=O)NCCC(=O)Nc3ccccc3C)ccc21	HSF1 inhib -65
Cc1ccc(S(=O)(=O)N2CCC(=O)N2)cc1	none (no result: MITF act)
COc1ccc(-c2nnn(Cc3ccccc3F)n2)cc1	esBAF inh 63.7, MITF act 108.3 (no result: Wnt act)
CCOC(=O)/C=C/C(=O)Nc1nccs1	HSF1 activator 53.2
O=C(c1ccc2c3n(nc2c1)-c1ccccc1CO3)N1CCOCC1	none (no result: Wnt act)
CC(=O)c1ccc(NC(=O)Nc2ccc(Cl)cc2)cc1	esBAF inh 66, MITF act 125
NC(=O)c1nsc(C(=O)N(c2cccc(F)c2)C(C(=O)NC2CCCC2)c2ccco2)c1N (centres undefined)	HSF1 inhib -81
C=C(C)C1CC=C(C)/C(=N/NC(=O)COc2ccccc2Cl)C1 (centres undefined)	none (no result: esBAF inh, Wnt act)
CSc1ccc(CCNC(=O)c2nn(C)c3c2CS(=O)(=O)c2ccccc2-3)cc1	HSF1 activator 51.1
Cn1c(-c2ccc(F)c(F)c2)cc2onc(-c3ccccc3)c2c1=O	MITF act 115.6, Wnt act 64.5 (no result: HSF1 inhib, HSF1 activator)
Cc1ccc(S(=O)(=O)n2ccc(=O)[nH]2)cc1	HSF1 inhib -68
COc1ccc2ccccc2c1C1CC(=O)N2CN(C3CCCCC3)CSC2=C1C#N (centres undefined)	HSF1 inhib -53.7 (no result: MITF act)
CN1C(=O)c2cc(NC(=O)Nc3cccc(Cl)c3)ccc2OC[C@@H]2O[C@H](CC(=O)NCCc3ccncc3)CC[C@H]21	none (no result: HSF1 inhib, MITF act, Wnt act, HSF1 activator)
O=C(CCn1c(=O)oc2ccccc21)Nc1ccc2c(c1)OCCO2	esBAF inh 57
O=C(CCNc1ccccc1)c1ccc2c(c1)OCO2	esBAF inh 92, Wnt act 48 (no result: MITF act)
Nc1c(-c2ccc(Cl)cc2)cnn1-c1cccc([N+](=O)[O-])c1	esBAF inh 64 (no result: MITF act, Wnt act)
C[C@@H]1CN([C@@H](C)CO)C(=O)c2cc(NS(=O)(=O)c3cn(C)cn3)ccc2O[C@@H]1CN(C)S(=O)(=O)c1ccc(Cl)cc1	none (no result: HSF1 inhib, MITF act, Wnt act, HSF1 activator)
Cc1cccn2cc(-c3ccc(Cl)cc3)nc12	none (no result: esBAF inh)
C[C@@H]1CN([C@@H](C)CO)C(=O)c2cc(NC(=O)CCCN(C)C)ccc2O[C@@H](C)CCCCO[C@H]1CN(C)C(=O)CCC(F)(F)F	none (no result: HSF1 inhib, MITF act, Wnt act, HSF1 activator)
O=Nc1c2nc3ccccc3n(O)c-2c2ccccc12	esBAF inh 48, Wnt act 40 (no result: MITF act)
O=C(Nc1ccncc1)c1cc(-c2ccccc2)nc2ccccc12	none (no result: HSF1 inhib, MITF act, HSF1 activator)
Cc1ccccc1CN1CCN(C(=O)CC(C)C)CC1	HSF1 inhib -85.9
Cc1ccc(OCC(=O)NC2=NCCS2)cc1	none (no result: esBAF inh, Wnt act)
O=C(C[C@@H]1C[C@H]2c3cc(NC(=O)Nc4ccc(C(F)(F)F)cc4)ccc3O[C@H]2[C@H](CO)O1)NC1CCCCC1	none (no result: HSF1 inhib, MITF act, Wnt act, HSF1 activator)
CN(C)S(=O)(=O)c1cccc(-c2cn3ccccc3n2)c1	none
COc1cccc(/C=N/NC(=O)c2cccc(N3CCCC3=O)c2)c1	esBAF inh 72.7
N/C(=N\OC(=O)Nc1ccccc1)c1ncc([N+](=O)[O-])s1	HSF1 activator 64.8
COc1cccc(-c2nc(CS(=O)(=O)CC(=O)NCCC(C)C)c(C)o2)c1	Wnt act 38
COCC(=O)N(C[C@@H]1N[C@@H](CO)[C@H]1c1ccc(-c2ccccc2)cc1)C(C)C	none (no result: HSF1 inhib, MITF act, Wnt act, HSF1 activator)
Cc1nn2c(=O)cc(COC(=O)c3c(F)cccc3Cl)nc2s1	Wnt act 50 (no result: HSF1 inhib, HSF1 activator)
COc1cccc(C(=O)Nc2cccc(OC(C)=O)c2)c1	none
COc1ccc(C(=O)c2oc3ccc(OC)cc3c2N)cc1	esBAF inh 86, MITF act 102, Wnt act 47
O=C(c1cc(-c2ccc(F)cc2)on1)N1CCCCCC1	MITF act 138
CCCN(C)C[C@@H]1Oc2ncc(C#Cc3ccc(OC)cc3)cc2C(=O)N([C@@H](C)CO)C[C@@H]1C	none (no result: HSF1 inhib, MITF act, Wnt act, HSF1 activator)
O=C(C[C@H]1CC[C@@H]2[C@H](COC[C@H](O)CN2C(=O)c2cnccn2)O1)NCc1ccc(F)cc1	none (no result: HSF1 inhib, MITF act, Wnt act, HSF1 activator)
COc1ccc(C(=O)N/C(=C/c2cccs2)c2nc3ccccc3[nH]2)cc1OC	none (no result: esBAF inh, Wnt act)
O=C(Nc1ccc(Cl)c(Cl)c1)c1ccc(Cl)c(Cl)c1	esBAF inh inconclusive
N/C(=N\OC(=O)CCC1CCCC1)c1ccccc1	none (no result: esBAF inh)
